The supplement of paper PMC3545927
The list shows a part of the results. How many sequences the whole screen found active is unknown.

Biological target: furin, P09958
Test: furin cleavage Z-score vs untreated control; higher = more cleavage, active = 3.5 or more, inactive = 1 or less, 8 variable residues between constant flanks
Outline: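 Sequencing of released DNA, tagged with adapters by PCR, gave read counts used as abundance. That DNA was freed when purified furin cut N-terminally bead-bound 8-mer peptides fused to a cDNA oligonucleotide, in 0.01 ml reactions at 1:10 enzyme:substrate in 50 mM HEPES pH 7.5 with CaCl2 and NaCl, lasting 7.5, 15 or 30 min. The cleavage Z-score was the lowess-adjusted log count versus furin-free reactions, scaled by median absolute deviation.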

Sequence of furin, P09958 (P09958 whole entry): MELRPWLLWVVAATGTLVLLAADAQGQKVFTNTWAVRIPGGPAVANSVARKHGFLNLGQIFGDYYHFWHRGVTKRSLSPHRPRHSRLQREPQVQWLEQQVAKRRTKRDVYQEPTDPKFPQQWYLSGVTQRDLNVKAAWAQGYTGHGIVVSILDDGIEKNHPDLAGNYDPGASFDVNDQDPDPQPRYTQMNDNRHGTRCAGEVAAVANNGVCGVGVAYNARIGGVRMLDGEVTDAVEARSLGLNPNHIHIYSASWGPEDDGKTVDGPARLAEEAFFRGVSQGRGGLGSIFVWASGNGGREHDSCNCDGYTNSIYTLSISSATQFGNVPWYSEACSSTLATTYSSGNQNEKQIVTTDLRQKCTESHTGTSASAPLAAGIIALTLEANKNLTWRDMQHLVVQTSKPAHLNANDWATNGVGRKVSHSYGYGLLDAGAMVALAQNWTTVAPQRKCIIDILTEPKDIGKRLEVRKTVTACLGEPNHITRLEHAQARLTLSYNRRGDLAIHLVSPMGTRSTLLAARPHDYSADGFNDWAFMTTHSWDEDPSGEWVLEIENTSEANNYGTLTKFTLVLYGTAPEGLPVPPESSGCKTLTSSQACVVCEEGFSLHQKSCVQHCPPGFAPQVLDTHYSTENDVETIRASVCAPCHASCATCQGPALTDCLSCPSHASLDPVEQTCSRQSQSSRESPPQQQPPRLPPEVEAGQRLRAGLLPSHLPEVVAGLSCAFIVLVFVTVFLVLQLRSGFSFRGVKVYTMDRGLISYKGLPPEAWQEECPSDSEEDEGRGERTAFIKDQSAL

Sequence	furin cleavage Z-score (7.5 min)	furin cleavage Z-score (15 min)	furin cleavage Z-score (30 min)
CAVYCCSMSYAGNASASA [HC2009]	-0.694 (inactive)	-1.09 (inactive)	-1.22 (inactive)
CATTPCSGSQAGNASASA [HC1942]	-0.135 (inactive)	-0.54 (inactive)	-2.05 (inactive)
CARHIRLVLKAGNASASA [FS-2937]	-1.39 (inactive)	-0.583 (inactive)	-0.338 (inactive)
CAFQRRMAGMAGNASASA [FS-1671]	-0.225 (inactive)	-0.266 (inactive)	0.306 (inactive)
CASRMREDRDAGNASASA [FS-871]	-0.996 (inactive)	-0.456 (inactive)	1.09
CARHIRRRRDAGNASASA [FS-1158]	10.5 (active)	10.7 (active)	6.88 (active)
CALTRRMRRDAGNASASA [FS-177]	14 (active)	14.8 (active)	9.72 (active)
CADRRRRRRDAGNASASA [FS-647]	7.06 (active)	7.21 (active)	4.92 (active)
CAFQRRRRRDAGNASASA [FS-906]	11.2 (active)	12 (active)	8.45 (active)
CAMCTTPCSGAGNASASA [HC1946]	0.117 (inactive)	1.58	0.427 (inactive)
CAEVPCHRVSAGNASASA [HC2390]	2.12	0.773 (inactive)	2
CAEPTTPCSGAGNASASA [HC1979]	-1.55 (inactive)	-0.645 (inactive)	-0.627 (inactive)
CAWTTQGCNCAGNASASA [HC310]	0.795 (inactive)	-2.96 (inactive)	-0.152 (inactive)
CAWEMEECSQAGNASASA [HC1788]	1.14	0.864 (inactive)	-0.48 (inactive)
CATRGERCDLAGNASASA [HC484]	-0.0552 (inactive)	1.25	1.03
CAEHVVCCSMAGNASASA [HC2135]	0.471 (inactive)	-0.688 (inactive)	1.47
CAVVCCSMSTAGNASASA [HC2098]	0.887 (inactive)	-0.156 (inactive)	0.445 (inactive)
CAGRPRSRKIAGNASASA [FS-657]	-0.514 (inactive)	-1.38 (inactive)	0.291 (inactive)
CAYGCRRRRDAGNASASA [FS-737]	9.65 (active)	10.6 (active)	8.47 (active)
CALAFRRRRDAGNASASA [FS-346]	7.62 (active)	8.27 (active)	6.14 (active)
CATTDRRRRDAGNASASA [FS-101]	9.9 (active)	8.9 (active)	5.67 (active)
CAGRPRRRRDAGNASASA [FS-432]	11.8 (active)	13.5 (active)	9.18 (active)
CAWAHNGLRDAGNASASA [HC640]	0.594 (inactive)	0.97 (inactive)	-0.0784 (inactive)

Sequence	furin cleavage Z-score (7.5 min)	furin cleavage Z-score (15 min)	furin cleavage Z-score (30 min)
CAEVPCHRPCAGNASASA [HC2420]	0.0318 (inactive)	0.651 (inactive)	0.47 (inactive)
CAIMFAPTLWAGNASASA [HC1577]	-1.61 (inactive)	-2.05 (inactive)	0.617 (inactive)
CASPVFTDNSAGNASASA [HC764]	-0.427 (inactive)	0.197 (inactive)	-1.76 (inactive)
CAAWDMMMNWAGNASASA [HC320]	1.05	0.73 (inactive)	-0.468 (inactive)
CAPEECSQHLAGNASASA [HC1679]	1.99	1.43	0.965 (inactive)
CAGEIPFYGKAGNASASA [HC846]	1.57	-1.54 (inactive)	-0.341 (inactive)
CAIEANLLWRAGNASASA [HC1274]	0.45 (inactive)	0.419 (inactive)	0.862 (inactive)
CARAERGPRSAGNASASA [FS-1058]	3.99 (active)	4.52 (active)	4.09 (active)
CAAKARGPRSAGNASASA [FS-745]	11 (active)	9.83 (active)	7.42 (active)
CASASRGPRSAGNASASA [FS-1078]	4.05 (active)	4.67 (active)	4.87 (active)
CAVGKRQPRSAGNASASA [FS-1176]	10.8 (active)	10.9 (active)	8.62 (active)
CAREYRGQRSAGNASASA [FS-705]	-0.292 (inactive)	2.01	0.594 (inactive)
CAATPPGSVTAGNASASA [HC835]	-1.05 (inactive)	-0.0418 (inactive)	-0.602 (inactive)
CAFVGAGLAGAGNASASA [HC1075]	-0.934 (inactive)	-0.739 (inactive)	-0.847 (inactive)
CAVVCCSFSYAGNASASA [HC2047]	0.639 (inactive)	-0.617 (inactive)	-0.397 (inactive)
CATKLLLAVFAGNASASA [HC605]	1.92	3.24	0.635 (inactive)
CASTPCSAHMAGNASASA [HC2566]	-0.903 (inactive)	0.0563 (inactive)	1.83
CAAMTPTVATAGNASASA [HC281]	0.668 (inactive)	1.6	-0.149 (inactive)
CATHSIKKRSAGNASASA [FS-1574]	8.84 (active)	7.91 (active)	7.4 (active)
CAQTSRSNRFAGNASASA [FS-852]	0.217 (inactive)	-0.984 (inactive)	0.464 (inactive)
CAQTSRNTRSAGNASASA [FS-184]	9.04 (active)	11.5 (active)	9.02 (active)
CAERHRQTRSAGNASASA [FS-763]	6.53 (active)	6.61 (active)	4.64 (active)
CASASHKKRSAGNASASA [FS-867]	3	2.31	3.6 (active)
